# Measured values: publication PMC5540273 (PLoS ONE, 2017)
# “And” between values parts separate entries of the source, which are not always exact repeats. Equal entries are not always repeated. Where two headings read alike, the source gives them in different places.
# Key:
# PAK1 = conditions: concentration: 1 μM, replicates: in singlicate, n = 1
# PAK2 = conditions: concentration: 1 μM, replicates: in singlicate, n = 1
# PAK3 = conditions: concentration: 1 μM, replicates: in singlicate; n = 1
# PAK4 = conditions: concentration: 1 μM, replicates: in singlicate; n = 1
# PAK6 = conditions: concentration: 1 μM, replicates: in singlicate; n = 1
# PAK7 = conditions: concentration: 1 μM, replicates: in singlicate, n = 1
# PCTK1 = system: T1, PCTK1; conditions: concentration: 1 μM, replicates: in singlicate; n = 1
# T1 construct: gene CDK16
# PCTK2 = system: T2, PCTK2; conditions: concentration: 1 μM, replicates: in singlicate, n = 1
# T2 construct: gene CDK17
# PCTK3 = system: T3, PCTK3; conditions: concentration: 1 μM, replicates: in singlicate, n = 1
# T3 construct: gene CDK18
# PDGFRA = conditions: concentration: 1 μM, replicates: in singlicate, n = 1
# 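Note: KINOMEscan kinase panel screen.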
SMILES,%Inh (PAK1) [%],%Inh (PAK2) [%],%Inh (PAK3) [%],%Inh (PAK4) [%],%Inh (PAK6) [%],%Inh (PAK7) [%],%Inh (PCTK1) [%],%Inh (PCTK2) [%],%Inh (PCTK3) [%],%Inh (PDGFRA) [%],%Inh (PAK1; 1 µM),%Inh (PAK2; 1 µM),%Inh (PAK7; 1 µM),%Inh (PCTK2; 1 µM),%Inh (PCTK3; 1 µM),%Inh (PDGFRA; 1 µM)
Fc1cccc(COc2ccc(Nc3ncnc4cc[nH]c34)cc2Cl)c1,30,35,10,26,0,22,5,48,10,22,,,,,,
CNc1nccc(-c2c(-c3ccc(F)cc3)ncn2CCCN2CCOCC2)n1 [SB-222516],65,85,0,0,0,0,0,0,0,0,,,,,,
Cn1cc(-c2ccc3c(c2)CCN3C(=O)Cc2cccc(C(F)(F)F)c2)c2c(N)ncnc21 [GSK2606414],0,0,25,0,0,0,4,0,0,38,,,,,,
Cn1ccc2ncnc(Nc3ccc(Oc4cccc(Cl)c4)c(Cl)c3)c21,18,0,9,19,0,0,24,26,0,26,,,,,,
O=C(NCCCN1CCCC1=O)c1cnc(NCc2cc(Cl)ccc2Cl)nc1NC1CCNCC1,5,0,0,3,0,0,0,0,10,0,,,,,,
Cl.c1ccc(Cn2ncc3cc(Nc4ncnc5ccccc45)ccc32)cc1 [GW273749],5,0,0,0,15,6,0,0,23,0,,,,,,
COc1ccc(-c2nc3n(c2-c2ccncc2)CCC3)cc1 [SKF-104493],,,0,0,0,,0,,,,0% and 27%,23% and 10%,0% and 15%,3% and 0%,0% and 28%,25% and 3%
CCn1c(-c2ccncc2)nc2cnccc21 [SB-735216],0,47,0,0,0,0,0,0,0,13,,,,,,
C[C@H]1CC[C@@H](C(=O)Nc2ccccc2)CN1c1cc(-c2ccc3c(N)n[nH]c3c2)nc(N)n1 [GSK2283293],0,3,0,0,0,0,0,0,12,0,,,,,,
O=C(CCO)NCCn1ccc2ncnc(Nc3ccc(Oc4cccc(C(F)(F)F)c4)c(Cl)c3)c21,0,2,28,0,0,0,0,0,0,0,,,,,,
N#Cc1ccc(Oc2ccc(Nc3ncnc4cc[nH]c34)cc2Cl)cc1,35,45,24,19,27,15,0,13,20,25,,,,,,
c1ccc(-c2ccc3c(-c4ccnc(Nc5ccc6c(c5)OCCO6)n4)cnn3n2)cc1 [GW818941],6,28,18,0,83,0,0,7,0,8,,,,,,
Clc1ccc(-c2cc(-c3c[nH]nc3-c3ccccn3)ccn2)cc1 [GW681251],3,0,2,39,1,0,0,0,12,0,,,,,,
Cl.c1ccc(Cn2ccc3cc(Nc4ncnc5ccccc45)ccc32)cc1 [GW275568],12,13,0,9,8,35,0,16,18,2,,,,,,
Clc1cc(Nc2ncnc3cc[nH]c23)ccc1OCc1ccccn1,10,29,39,10,29,7,2,19,19,29,,,,,,
CC(C)N1CCC(n2cnc(-c3ccc(F)cc3)c2-c2ccnc(N)n2)CC1 [SB-223132],19,23,0,26,0,0,0,0,7,0,,,,,,
COc1ccc(Nc2nccc(N3CCC(NC(=O)c4cccc(NC(C)=O)c4)C3)n2)cc1 (centres unmarked) [GSK1379732],0,0,0,0,0,6,0,10,1,0,,,,,,
